This note sets out measurements from PubChem BioAssay (NCI).

Structures are written as SMILES. This is part of a sample that, as a whole, favours compounds with a hit. Of some 83,000 tested, about 20% had one in any assay.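 Activity criterion: percent growth below 10, measured after cells in 96-well plates were exposed to a single compound concentration for 48 hours.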 Values without a mark were called inactive. Active and inactive are the calls of the source.

For the assay, the system named is SK-OV-3 ovarian. The assay is described as follows: NCI-60 one-dose screen, 48 h (100 = growth as untreated, 0 = no growth, -100 = all killed). The settings on record: 10 µM unless noted. The procedure: Growth inhibition of the SK-OV-3 human tumor cell line is measured as a screen for anti-cancer activity. Cells are grown in 96 well plates and exposed to the test compound for 48 hours. Compounds are tested at a single concentration, which is 10^-5 M for most compounds. The reported endpoint is percent growth (GI% or GIPRCNT), where numbers from 0 - 100% represent growth inhibition, and numbers from -100% - 0 represent cell death. For example, a value of 40 represents 60% growth inhibition. A value of 0 means no net growth occurred over the course of the experiment. A value of -40 indicates 40% of cells at the beginning of the experiment died by the end of the experiment. A value of -100 means all cells are dead at the end of the experiment.
NCI-60 Human Tumor Cell Lines Screen was performed using the standard one-dose NCI protocol, which is described in more detail at https://dtp.cancer.gov/discovery_development/nci-60/default.htm.
Compounds with GIPRCNT values below 10 were considered active. Activity score was based on GIPRCNT using the following formula: […]
Score is 0 for GIPRCNT values of 100 or above, 50 for GIPRCNT values of 0, and 100 for GIPRCNT values of -100.
For the compound `Cn1cc(-c2csc(-c3c[nH]c4ncccc34)n2)c2cc(F)cnc21`, the growth is 81.8%.

Turning to `Cc1ccc(NC(=O)CSc2nnc3n(Cc4ccccc4)c(=O)c4c(C)c(C(N)=O)sc4n23)cc1`, the growth was -7.67% (active).

For the compound `O=C(NCCc1ccccc1)C1CCC(=O)N1Cc1ccc(Br)cc1` (stereo not given), the growth was 101%.

As for `O=C(O)C(=O)O`, the growth was 95.7%.

For the compound `COc1ccc(C(=O)Nc2nc(-c3ccc(Cl)cc3)cs2)cc1`, the growth is 87.1%.

For the compound `COc1ccc(CCN2CCCN3C2=Nc2ccccc2S3(=O)=O)cc1`, the growth was 48.6%.

Consider `c1ccc(-c2nnc(Nc3nnc(-c4ccccc4)s3)s2)cc1`, for which the growth is 96.8%.

With `C=C(C)[C@@H]1C/C=C(/C=O)CC[C@@H]2O[C@@]2(C)CC/C=C(\C)CC1`, the growth was 106%.

Regarding `O=C(CSc1nc2c(n1Nc1ccccc1)-c1ccccc1SC2)Nc1nc(-c2ccc(Cl)cc2)cs1`, the growth is 82.9%.

`COc1c(O)cc2oc3cc(O)c(CC=C(C)C)c(O)c3c(=O)c2c1C/C=C(\C)CCC=C(C)C`: the growth was 100%.

As for `CCN(CC)c1ccc(N=Nc2cc(Cl)ccc2Cl)c(NC(=O)CCC(=O)O)c1`, the growth was 97.5%.

As to `O=C(c1nn(-c2ccc(Cl)cc2)cc1O)n1nc(C(F)(F)F)cc1-c1ccccc1`, the growth was 23.2%.

Turning to `CCCCCCCCCCCCCCCCCc1nccn1CCO`, the growth is 94.6%.

For `COc1ccc(C2CC(c3ccc(OC)c(OC)c3)=NN2C(=O)c2cc(OC)c(OC)c(OC)c2)c(OC)c1` (stereo not given), the growth was 65.6%.

Regarding `NC(N)=NC(N)=NCCCc1ccccc1`, the growth was 67.7% [100 µM].

As for `Cc1cc(C)n(C(=O)c2nn(-c3ccc(Cl)cc3)cc2O)n1`, the growth is 87.5%.

Take `Cc1cc(NC(=O)Nc2cc(Cl)ccc2C)no1`: the growth was 99.7%.

`CC1=C(C(=O)Nc2ccccc2)C(c2ccc3c(c2)OCCO3)NC(=O)N1` (stereo not given): the growth was 101%.

For the compound `CC1=CSC2=NCCN12`, the growth is 110%.

Consider `Cc1cc(=O)n2n1-c1ccc(Cl)cc1NC(=O)C2`, for which the growth was 109%.

On to `Cc1c(C(N)=O)sc2c1C(=O)N(Cc1ccccc1)C1=NN=C(c3ccc(Cl)cc3)CN12`, for which the growth is 58.5%.

With `C/C(=C\CCc1ccsc1)CC/C=C(\C)CCCN1CCN(CCO)CC1`, the growth is 77.4%.

Consider `Clc1ccc(CCC(Cn2ccnc2)Sc2c(Cl)cccc2Cl)cc1` (stereo not given), for which the growth is 91.1%.

For the compound `COc1ccc(C2=NNC(c3cc(Cc4ccc(O)c(C5CC(c6ccc(OC)cc6)=NN5)c4)ccc3O)C2)cc1` (stereo not given), the growth is 93.9%.

For the compound `Cc1c(N(C)CS(=O)(=O)O)c(=O)n(-c2ccccc2)n1C`, the growth was 104%.

As to `COc1ccc2c(c1)C(=O)c1c-2c(OCCN(C)C)nc2cc(OC)ccc12`, the growth is 23.9%.

`Clc1cc(Cl)c(OCC#CI)cc1Cl`: the growth is 102%.

As to `CCCCCCC(C)(O)c1ccccc1` (stereo not given), the growth is 103%.

Consider `CC1SC(c2c(Cl)cccc2Cl)N(NC(=O)c2[nH]c3ccc(F)cc3c2-c2ccccc2)C1=O` (stereo not given), for which the growth is 19.1%.

For the compound `COC(=O)CC1=C(C)/C(=C/c2[nH]c(-c3ccc[nH]3)cc2OC)N=C1C`, the growth is 20.2%.

On to `Clc1ncn[nH]1`, for which the growth is 96.3%.

On to `COC(=O)c1ccc2c(c1)nc(-c1ccc(O)c(OC)c1)n2-c1cc(C(C)(C)C)[nH]n1`, for which the growth was 133%.

On to `O=C(/C(=C/c1cccc([N+](=O)[O-])c1)c1ccccc1)c1ccccc1`, for which the growth is 105%.

In the case of `CCCCCCCCCCC[C@@H](C[C@H]1OC(=O)[C@H]1CCCCCC)OC(=O)[C@@H](CC(C)C)NC=O`, the growth was 88.1%.

`Clc1ccc2nc(Cl)c3ccccc3c2c1`: the growth was 0.43% (active).

With `COc1cc2c(-c3nc4cc(Cl)c(F)cc4s3)cc(=O)oc2c(C)c1OC`, the growth was -85% (active).

For the compound `c1ccc(N2CCN(c3nncc4ccccc34)CC2)nc1`, the growth was 104%.

As for `CSc1nnc(C2=CC(=O)c3ccccc3C2=O)n1-c1ccccc1`, the growth is 93.7%.

With `CCC(C)(C)C(=O)O[C@H]1C[C@@H](C)C=C2C=C[C@H](C)[C@H](CC[C@@H]3C[C@@H](O)CC(=O)O3)[C@H]21`, the growth is 70%.

Consider `COc1ccc(-c2c3c(nn2-c2ccc(N)cc2)CCc2cnoc2-3)cc1OC`, for which the growth is 124%.
